This is a sample that favours compounds with a hit; in the whole collection about 2.4% have one here.
D2 ag-1 = HTS Assay for Allosteric Agonists of the Human D2 Dopamine Receptor: Primary Screen for Agonists; HEK293 T-REx D2 cells, calcium flux agonist mode; 340,000 tested, 0.53% active; activation, % at 2 µM; D(2) dopamine receptor (Homo sapiens), P14416; AID 485358, 2010;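 active = activation over 3 SD above normal in the single-dose calcium agonist read, cut at about 30% in these data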; also: 0% is about no effect
Target sequence (P14416 whole entry, looked up): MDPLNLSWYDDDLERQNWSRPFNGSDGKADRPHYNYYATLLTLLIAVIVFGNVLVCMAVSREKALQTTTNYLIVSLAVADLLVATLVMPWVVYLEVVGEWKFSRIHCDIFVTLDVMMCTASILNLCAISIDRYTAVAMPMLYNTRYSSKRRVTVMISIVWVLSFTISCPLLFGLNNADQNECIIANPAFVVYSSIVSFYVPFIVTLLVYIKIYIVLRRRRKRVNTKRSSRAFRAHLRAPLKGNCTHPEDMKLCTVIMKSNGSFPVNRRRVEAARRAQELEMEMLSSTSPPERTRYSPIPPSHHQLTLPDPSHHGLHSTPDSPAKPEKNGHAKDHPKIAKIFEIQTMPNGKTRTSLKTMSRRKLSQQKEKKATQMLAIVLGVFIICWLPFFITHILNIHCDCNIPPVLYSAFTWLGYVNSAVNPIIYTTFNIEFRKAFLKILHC
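In this primary screen, compounds producing a positive calcium signal within 180 s of addition to tetracycline-induced, force-coupled HEK293 Trex D2 cells are flagged; cells are dye-loaded with a no-wash calcium kit beforehand.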
D2 antagonist = HTS Assay for Allosteric Antagonists of the Human D2 Dopamine Receptor: Primary Screen for Antagonists. HEK293 TREx D2 cells, calcium flux, dopamine EC80. D(2) dopamine receptor (Homo sapiens), P14416. 340,000 tested, 2% active. inhibition, % at 10 µM; in the data active = inhibition above about 30%; inactive = below that, where a call was filed; also: 0% is about no effect
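Inhibition of EC80 dopamine-driven calcium flux, recorded kinetically, defines activity here; cells are a tetracycline-induced HEK293 T-REx line expressing force-coupled D2.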
D2 PAM-1 = Beta-Arrestin HTS for Positive Allosteric Modulators of the Human D2 Dopamine Receptor: Potentiators; D(2) dopamine receptor (Homo sapiens), P14416; DiscoveRx D2 beta-arrestin cells, luminescence, 90 min; 100% = 57 uM dopamine signal; potentiation, % (concentration not given with the values); 360,000 tested, 0.23% active; AID 624464, 2012; in the data active = potentiation above about 50%
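PathHunter beta-arrestin assay in DiscoveRx D2 cells. Compounds were added with an EC20 of dopamine (50 nM final) for 90 min at 37 deg C. Luminescence was read 1 h after detection reagent, with 57 uM dopamine as the EC100 control.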
D2 ag-2 = Beta-Arrestin HTS for Positive Allosteric Modulators of the Human D2 Dopamine Receptor: Agonists. DiscoveRx PathHunter D2 beta-arrestin, luminescence, 90 min; 100% = 57 uM dopamine signal. activation, % (no concentration beside the values). 360,000 tested, 0.084% active. AID 624465, 2012; in the data active = activation above about 40%
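Agonist mode: compounds alone added to overnight-plated D2 PathHunter cells for 90 min at 37 C, with 57 uM final dopamine (EC100) defining full response. Beta-arrestin recruitment detected by chemiluminescent reagent, read after 1 h at ambient temperature.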
D2 PAM-2 = HTS Assay for Positive Allosteric Modulators of the Human D2 Dopamine Receptor: Primary Screen for Potentiators | D(2) dopamine receptor (Homo sapiens), P14416 | HEK293 T-REx D2, calcium flux, EC20 dopamine potentiation | potentiation, % at 10 µM | 340,000 tested, 0.34% active | AID 485347, 2010;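 active = potentiation over 3 SD above the plate norm, cut at about 30% in these data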; also: 0% is about no effect
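Tetracycline-induced Hek293 Trex D2 cells, force-coupled to calcium, loaded with no-wash calcium dye. Compound added with 180 s kinetic read for agonism, then EC20 dopamine and a further 180 s read for potentiation.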
Active calls of the source: *; ? = inconclusive; . = no result given.

SMILES | D2 ag-1 | D2 antagonist | D2 PAM-1 | D2 ag-2 | D2 PAM-2
Cc1cccc(N2C(=O)c3cccc4c(N)ccc(c34)C2=O)c1 | 117* | 7 | 2 | 4 | 3
COc1cc2c(cc1OC)CN(CC(=O)NC(=O)NCc1ccccc1)CC2 | 2 | 0 | -3 | -2 | 25
O=C(NCc1ccc(F)cc1)C1CCCN(c2ncnc3onc(-c4ccc(F)cc4)c23)C1 (configuration not stated) | . | . | . | . | -6
CCCNC(=O)CC(NS(=O)(=O)c1ccc(OC)cc1)c1ccco1 (configuration not stated) | 0 | -11 | 4 | 4 | 35*
CCOc1ccccc1CNCc1cccn1-c1nnc(N2CCN(c3ccccc3)CC2)s1 | 1 | . | . | . | -4
Cc1cccc(-c2noc(CN(C(=O)COc3ccc(Br)cc3C)C(C)C)n2)c1 | . | . | . | . | -1
CCOC(=O)C1CCN(C/C=C/c2ccccc2OC)CC1 | 4 | 18 | -10 | -4 | -20
CCN(CC)CCOC(=O)c1ccc(Cl)cc1Cl | -1 | 33* | -29 | -1 | -14
CCN1C(=O)C(Cc2nc3ccccc3c(=O)n2C)c2cc(C)ccc21 (configuration not stated) | 1 | . | . | . | -6
O=C(Nc1ccc(Cl)cc1)NC1CCCC1Cc1ccco1 (configuration not stated) | 1 | 53* | -25 | -3 | -16
CN(CC(=O)NCCc1ccccc1)S(=O)(=O)c1cccs1 | 0 | 11 | -5 | -5 | -8
CCOC(=O)c1c(C)oc2c1c(CN1CCN(C(=O)OCC)CC1)c(O)c1ccccc12 | 1 | 5 | 75* | ? | -3
Cc1cc(N2CCCC2)nc(N2C3CCC2CC(O)(c2ccc(F)cc2)C3)n1 (configuration not stated) | 0 | 42* | . | . | -22
COc1cccc(NC(=O)CN(C)C(=O)c2cccc(NS(=O)(=O)c3ccc(Br)cc3)c2)c1 | . | . | -3 | -1 | .
Cc1ccc(NC(=O)C2CC(=O)NC(N3CCCCC3)=N2)cc1Cl (configuration not stated) | -1 | 71* | -28 | -3 | -19
Cc1ccc(Cn2c(SCc3ccc(C(=O)N4CCCCC4)cc3)nc3ccncc32)cc1 | 1 | . | . | . | 5
Cc1ccc(N2CC(C(=O)N3CCC(c4nc5ccccc5[nH]4)CC3)CC2=O)cc1C (configuration not stated) | 0 | 34* | -7 | 1 | -11
CN1C(=O)C2(SCC(=O)N2c2ccc(F)cc2)c2ccccc21 (configuration not stated) | 1 | . | . | . | 2
CCOc1ccc(-c2c(C(=O)N/N=C/c3ccccc3)nnn2-c2nonc2N)cc1 | 4 | -2 | -7 | 1 | 28
CCN(CC)c1ccc(/C=C(/C#N)C(=O)NCc2ccccc2)o1 | 43* | 10 | -36 | -3 | -16
O=C(NCCc1ccccc1Cl)c1cc2ccccn2n1 | 1 | . | . | . | -3
O=C1CC(c2ccccc2)Sc2ccccc2N1Cc1ccccc1F (configuration not stated) | 1 | . | . | . | 22
O=c1oc2ccccc2c(Nc2ccc(O)cc2)c1[N+](=O)[O-] | 1 | -13 | -4 | -3 | -5
COc1ccc(CCNC(=O)Cn2nnc(-c3cccc(C(F)(F)F)c3)n2)cc1OC | -1 | . | . | . | 1
O=C(O)CC1S/C(=N/N=C2CCCCC2)N(c2ccccc2)C1=O (configuration not stated) | 0 | -12 | -1 | -1 | 10
SMILES | D2 ag-1 | D2 antagonist | D2 PAM-1 | D2 ag-2 | D2 PAM-2
CC(=O)c1cccc(NC(=O)c2ccc(CN3CCc4ccccc4C3)cc2)c1 | 7 | 19 | -4 | -8 | -32
O=C(CN1C(=O)c2ccccc2C1=O)N1CCCCC1 | 1 | -14 | -1 | -4 | 3
O=C(CN1CCN(c2ccccc2)CC1)NC(=O)NCc1ccco1 | 39* | -15 | 0 | 2 | -11
COc1cc2c(cc1Cl)/C(=C\CCN(C)C)c1ccccc1S2 | 2 | 37* | -49 | -3 | -22
O=[N+]([O-])c1ccc(S(=O)(=O)NCCN2CCOCC2)cc1 | 0 | 5 | 5 | 3 | 49*
Cc1cc(C)n(CC2CC(=O)N(c3cc(Cl)cc(Cl)c3)C2=O)n1 (configuration not stated) | 0 | 31* | 8 | 0 | -5

High-throughput results as filed in PubChem BioAssay.
